From PubChem
TDP1 cell CPT – qHTS for Inhibitors of human tyrosyl-DNA phosphodiesterase 1 (TDP1): qHTS in cells in presence of CPT; Potency, µM (titrated, usually from 46.2 µM), inactives show top-dose activity change, negative = growth inhibition, usual class: inhibitors; hit rate 12% among 420,000; chicken DT40 Tdp1-/-;hTDP1 cells + 20 nM CPT, ATP luminescence, 48 h; AID 686979, 2013; further: potency means the concentration at half of the fitted maximal effect; on the % scale 0 is the no-effect control and ±100 the full control effect; nearly all actives have a fitted effect of over 55% in size
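Cell growth measured by CellTiter-Glo luminescence after a minimum 48 h, 37 C compound exposure with 20 nM CPT in Tdp1-knockout DT40 cells stably expressing hTDP1, seeded 400/well; qHTS titration format.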
DT40 TDP1 no CPT – qHTS for Inhibitors of human tyrosyl-DNA phosphodiesterase 1 (TDP1): qHTS in cells in absence of CPT; DT40 Tdp1-/- hTDP1 cells, no CPT, ATP luminescence, 48 h; Potency, µM (highest dose often 46.2 µM), inactives show top-dose activity change, negative = growth inhibition, most hits filed as inhibitors; hit rate 15% among 420,000; further: potency means the concentration at half of the fitted maximal effect; on the % scale 0 is the no-effect control and ±100 the full control effect; nearly all actives have a fitted effect of over 55% in size
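Seeded 400 DT40-hTDP1 cells/well (vehicle DMSO, no 20 nM CPT); pinned compounds; ≥48 hr at 37 °C; CellTiter-Glo luminescence as viability measure.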
BCR signal inh – qHTS Assay to Find Inhibitors of Chronic Active B-Cell Receptor Signaling. ABC-DLBCL IkBa-CBG/CBR reporter, luminescence ratio, 4 h. Potency, µM (highest dose often 46.1 µM), for inactives: at the highest dose activity change, negative = inhibition, hits mostly inhibitors. hit rate 0.05% among 340,000; active means well fitted inhibition curve with a large enough effect in the signal ratio, with a control signal flat, not every such curve was filed as active; inconclusive means small, poorly fitted or top-dose-only effect, or effect the other way, or a change in a side signal; the % refers to the signal ratio;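 further: potency means the concentration at half of the fitted maximal effect; plate controls were basal doxycycline-induced cells for no effect and cells given 10 µM MG132 for full effect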
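Compounds up to 46 uM were incubated four hours with TMD8 cells whose green CBG68 luciferase is fused to IkappaBalpha; red CBR luminescence normalised the signal, and concentration-effect curves were fitted to fusion, red and ratio data.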
IL-1B inflam inh – qHTS for Inhibitors of Inflammasome Signaling: IL-1-beta AlphaLISA Primary Screen | activity change, % at 57.5 µM | hit rate 4.7% among 360,000 | THP-1 LPS/ATP IL-1B secretion, AlphaLISA, 16 h; hits give low values; in the data active means activity change below about -50%; inconclusive means mostly about -30% to -49%; further: on the % scale 0 is the no-effect control and ±100 the full control effect
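THP-1 cells pretreated 1 hr with compounds (up to 57.5 uM final), then stimulated with LPS (250 ng/mL final) plus ATP (1.25 mM final); secreted IL-1B measured by AlphaLISA after 16 hr, decreased signal indicating inhibition.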
SW480 rereplic – A quantitative high throughput screen for small molecules that induce DNA re-replication in SW480 colon adenocarcinoma cells | SW480 DNA re-replication, Hoechst DNA content imaging, 48 h | hit rate 1.8% among 340,000 | Potency, µM (top dose mostly 46.1 µM), without a hit: top-dose re-replication activation, hits mostly activators; further: potency means the concentration at half of the fitted maximal effect; % of control where 0% means no effect; nearly all actives have a fitted effect of over 55% in size
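Readout is total intensity of Hoechst-stained nuclei, excited at 405 nm and collected at 500-530 nm. Compound treatment lasted 48 hr at 37 C in 5% CO2 before staining.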
MCF10A rerep – A quantitative high throughput screen for small molecules that induce DNA re-replication in MCF 10a normal breast cells; MCF 10A DNA re-replication, Hoechst nuclear intensity, 48 h; Potency, µM (doses to about 46.1 µM), for the others: top-dose activity, positive = re-replication, actives largely listed as activators; hit rate 2.9% among 350,000; further: potency means the concentration at half of the fitted maximal effect; % of control where 0% means no effect; nearly all actives have a fitted effect of over 50% in size
The depositor's hits bear a star; [ ] = remark or other dose. The list is not random: actives were taken first. Their share in the collection is about 19%. Unless noted, the call rests on the fitted dose curve; in most records, active means well fitted curve in the direction sought with a large enough effect; inconclusive means small, poorly fitted or top-dose-only effect, or another doubt; inactive means no such curve, though single readings can be large; an effect the other way counts as inactive or inconclusive.

Results for O=C(COc1ccc(F)cc1)Nc1ccc2c(c1)OCCO2 ?
TDP1 cell CPT: inconclusive; DT40 TDP1 no CPT: -5%; BCR signal inh: -5%; IL-1B inflam inh: -11; SW480 rereplic: -1%; MCF10A rerep: -11%

How did Cc1ccc(C(=O)CCNc2ccc(Br)cc2)o1 do in these assays?
TDP1 cell CPT: 13µM*; DT40 TDP1 no CPT: 13µM*; IL-1B inflam inh: -20; SW480 rereplic: 0%[9.22 µM]; MCF10A rerep: inconclusive

How did Cc1ccc(-c2nn(-c3ccccc3)cc2C=O)o1 do in these assays?
TDP1 cell CPT: inconclusive; DT40 TDP1 no CPT: inconclusive; BCR signal inh: inconclusive; IL-1B inflam inh: -16; SW480 rereplic: inconclusive; MCF10A rerep: inconclusive

How did CS(=O)(=O)c1ccc(NC(=O)COc2ccccc2C(=O)Nc2ccccc2)cc1 do in these assays?
TDP1 cell CPT: 20µM*; DT40 TDP1 no CPT: inconclusive

What do the screens show for `O=C(Cc1ccccc1F)Nc1cc(S(=O)(=O)N2CCCC2)ccc1Cl`?
TDP1 cell CPT: -6%; DT40 TDP1 no CPT: 17%; BCR signal inh: -8%; IL-1B inflam inh: -23; SW480 rereplic: -22%; MCF10A rerep: 13%

What do the screens show for `Cc1nc(-c2ccc(C)c(S(=O)(=O)N3CCC(C(=O)NCc4ccc(Cl)cc4)CC3)c2)no1`?
TDP1 cell CPT: inconclusive; DT40 TDP1 no CPT: inconclusive; BCR signal inh: -5%

Results for Cc1ccccc1-c1nc(CN2CCCC(C(=O)NCCCN3CCOCC3)C2)c(C)o1 (configuration not stated) ?
TDP1 cell CPT: 3%; DT40 TDP1 no CPT: inconclusive; BCR signal inh: -13%; IL-1B inflam inh: -23; SW480 rereplic: 3%; MCF10A rerep: 9%

How did Cc1noc(C)c1C(=O)N1CCC[C@@]2(CCN(c3cccc(-c4ccccc4)c3)C2)C1 do in these assays?
TDP1 cell CPT: 16µM*; DT40 TDP1 no CPT: 18µM*

What do the screens show for `CCn1c(-c2ccccc2F)nc2cc(C(=O)NC(c3ccccn3)C(F)(F)F)cc(NC(C)=O)c21` (configuration not stated)?
TDP1 cell CPT: 7%[9.04 µM]; DT40 TDP1 no CPT: -13%

How did CN(c1ccc(Cl)cc1)c1cc2c(c3c1ccn3C)C1CCC2O1 (configuration not stated) do in these assays?
TDP1 cell CPT: inconclusive; DT40 TDP1 no CPT: 23µM*; IL-1B inflam inh: 8

Results for CCC(C(=O)NC1CCCC1)N(C(=O)Cn1nnc(-c2ccc(OC)c(OC)c2)n1)C1CCCCC1 (configuration not stated) ?
TDP1 cell CPT: 13µM*; DT40 TDP1 no CPT: inconclusive; BCR signal inh: inconclusive; IL-1B inflam inh: inconclusive; SW480 rereplic: 1%; MCF10A rerep: 3%

Results for C#CC(=O)N(c1ccc(OC)cc1OC)C(C(=O)NC1CCCC1)c1cccs1 (configuration not stated) ?
TDP1 cell CPT: inconclusive; DT40 TDP1 no CPT: 2.1µM*; BCR signal inh: inconclusive; IL-1B inflam inh: -102*; SW480 rereplic: inconclusive; MCF10A rerep: inconclusive

Results for COc1ccc(C2CC(c3cccs3)=NN2C(=O)CSc2nc(=O)n3ccc(C)cc3n2)cc1 (configuration not stated) ?
TDP1 cell CPT: inconclusive; DT40 TDP1 no CPT: 5.8µM*; BCR signal inh: 10%; IL-1B inflam inh: inconclusive; SW480 rereplic: inconclusive; MCF10A rerep: 12%
